Screens from PubChem.
EPAC1 antagonist: blocks human EPAC1 exchange factor; O95398; EPAC1 GEF assay, Rap1b-BODIPY-GDP exchange fluorescence; Potency, µM (titrated, usually from 115 µM), actives largely listed as inhibitors; 360,000 tested, 0.14% active; AID 720709; also: nearly all actives have a fitted effect of over 50% in size
EPAC1 ag: activates human EPAC1 exchange factor. O95398. EPAC1 agonist qHTS, biochemical assay; response scale: 100% = response to 6.5 mM cAMP. 360,000 tested, 0.073% active. Potency, µM (series often up to 154 µM), hits mostly activators; also: nearly all actives have a fitted effect of over 60% in size
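Nucleotide exchange assay: 100 nM EPAC1 with 250 nM Rap1B loaded with BODIPY-GDP and 50 uM GDP, room temperature. Fluorescence (480/540 nm) read every 5 min for 30 min; signal change normalized to 6.5 mM cAMP as full agonist.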
ERG Ets-DNA blk: blocks human ERG Ets domain binding to DNA. P11308. fluorescence polarization, His-ERG Ets domain / labelled DNA. Potency, µM (doses to about 76.9 µM), actives largely listed as inhibitors. 370,000 tested, 0.028% active. AID 624246; active = well fitted inhibition curve with a large enough effect in the polarisation, with a control signal flat; inconclusive = small, poorly fitted or top-dose-only effect, or effect the other way, or a change in a side signal; inactive = no such curve, though single readings can be large or run the other way; the % refers to the polarisation;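 also: polarization taken with two DNA probes labelled with fluorescein and Texas red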
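His-tagged ERG Ets domain (1 uM in the protein solution; 300mM KCl, 50mM Tris-HCl, 1mM EDTA, 1mM DTT, pH 7.5) received compound, then a probe mix of 5 nM fluorescein-DNA and 100nM Texas-615-DNA. Fluorescence polarization was read for both dyes.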
RGS4 inh: human RGS4 inhibition | P49798 | Transcreener GDP fluorescence polarization, RGS4-accelerated GTP hydrolysis | Potency, µM (titrated, usually from 114 µM), hits mostly inhibitors | 390,000 tested, 0.039% active | AID 504845; also: nearly all actives have a fitted effect of over 75% in size
Target sequence (P49798 whole entry, looked up): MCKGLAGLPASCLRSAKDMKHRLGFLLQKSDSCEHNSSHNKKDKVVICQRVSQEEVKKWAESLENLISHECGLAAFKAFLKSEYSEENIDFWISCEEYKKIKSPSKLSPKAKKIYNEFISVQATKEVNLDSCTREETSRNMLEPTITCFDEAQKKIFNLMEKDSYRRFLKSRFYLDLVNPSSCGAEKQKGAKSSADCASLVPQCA
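MLSMR compounds (23 nl, pin-transferred) preincubated 10 min at room temperature with a 500nM (2x) first reagent, then RGS4 at 900nM (2x) plus Transcreener GDP mix added; fluorescence polarization (620/688 nm) read before and after 90 min at 30 °C.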
EPAC2 ag: activates human EPAC2 exchange factor. 360,000 tested, 0.079% active. Potency, µM (top dose mostly 154 µM), actives largely listed as activators. EPAC2 activation, biochemical qHTS; response scale: 100% = 6.5 mM cAMP response. AID 720711; also: nearly all actives have a fitted effect of over 50% in size
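Exchange assay: 100 nM EPAC2 with 250 nM Rap1B-BODIPY-GDP and 50 uM GDP. Fluorescence (ex 480/em 540 nm) read every 5 min for 30 min at room temperature. Data normalized to 6.5 mM cAMP as agonist control.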
EPAC2 antag: antagonists of human EPAC2 | 360,000 tested, 0.18% active | Potency, µM (doses to about 114 µM), most hits filed as inhibitors | Q8WZA2 | EPAC2 GEF exchange of Rap1B-BODIPY-GDP, fluorescence; also: nearly all actives have a fitted effect of over 45% in size
A number is an active result; . = inactive; ? = inconclusive; / = no result given; ! = repeats disagree; [ ] = another dose, or the depositor's remark. Sampled rows, rich in hits. Any-hit rate of the full collection: about 0.4%. Unless noted, calls follow the shape of the dose curve; as a rule, active = well fitted curve in the direction sought with a large enough effect; inconclusive = small, poorly fitted or top-dose-only effect, or another doubt; inactive = no such curve, though single readings can be large; an effect the other way counts as inactive or inconclusive.

SMILES | EPAC1 antagonist | EPAC1 ag | ERG Ets-DNA blk | RGS4 inh | EPAC2 ag | EPAC2 antag
COCCN=c1scc(-c2ccco2)n1/N=C/c1ccc(O)c(O)c1O | 18µM | . | . | ? | . | .
CC1=C(C(=O)Nc2cccnc2)C(c2ccc(F)cc2)n2nc(SCc3ccccc3)nc2N1 (stereo not given) | / | / | . | . | / | /
COc1ccccc1NC(=O)c1sc2nc(Cc3ccccc3)cc(C(F)(F)F)c2c1N | . | . | . | . | . | 79µM
O=C(CCc1nc(-c2cccs2)no1)Nc1ccccc1[N+](=O)[O-] | / | / | . | . | / | /
O=C(O)c1cccc(N2C(=O)c3cccc4c(Cl)ccc(c34)C2=O)c1 | . | . | . | . | . | .
COc1ccc(C(=O)Nc2ccccc2-c2nnn(CC(N)=O)n2)cc1 | 89µM | . | . | . | . | .
COCCCNC(=O)c1sc2nc3n(c(=O)c2c1C)CCC3 | / | / | . | . | / | /
Cc1ccccc1CNC(=O)c1ccc(CN2CC(=O)N3CCCCC3C2=O)cc1 (stereo not given) | / | / | . | . | / | /
COc1cc2nc(NCCc3ccc(Cl)cc3)n3nc(-c4ccccc4)nc3c2cc1OC | / | / | . | . | / | /
O=C(O)c1cccc(N2C(=O)c3cc([N+](=O)[O-])cc4cc([N+](=O)[O-])cc(c34)C2=O)c1 | . | . | . | . | . | 50µM
COc1ccc(-c2nc3scc(CCNC(=O)c4cccc(Br)c4)n3n2)cc1 | / | / | . | . | / | /
CN1CCc2nc3sc(C(=O)c4ccc(F)cc4)c(N)c3cc2C1 | / | / | . | . | / | /
COc1ccc(C)c2sc(NC(=O)c3ccc(S(=O)(=O)N4CCCCC4)cc3)nc12 | / | / | . | . | / | /
CCOC(=O)c1c(NC(=O)C2=C(C)NC(=S)NC2c2ccccc2C(F)(F)F)sc(C)c1C (stereo not given) | . | . | 35µM | . | . | .
Cc1ccc(O)c(Nc2nc3ccccc3c3nncn23)c1 | / | / | . | . | / | /
O=C1NN(c2ccc(F)c(Cl)c2)C(=O)/C1=C\c1cccc(OC(=O)c2cccs2)c1 | 35µM | . | . | ? | . | .
O=C(NCc1ccccn1)C1(C(F)(F)F)C/C(=C\Cc2ccccc2)CCCO1 (stereo not given) | / | / | / | . | / | /
Cc1ccc2c(C)c(C(=O)N(C)C(C)c3ccon3)oc2c1C (stereo not given) | . | . | 32µM | . | . | .
NC(=S)N/N=C/c1cccc(O)c1O | . | . | . | . | . | .
CCc1ccccc1NC(=O)CCNS(=O)(=O)c1ccc2c(c1)CCN2C(=O)C1CC1 | / | / | . | . | / | /
CCCCC/C=C\C\C=C/C=C/C=C/[C@@H](SC[C@H](N)C(=O)NCC(=O)O)[C@@H](O)CCCC(=O)O | / | / | / | 27µM | / | /
Nc1ncnc2c1ncn2[C@@H]1O[C@H](COP(=O)(O)OP(=O)(O)OP(=O)(O)O)[C@@H](O)[C@H]1O | . | . | . | . | . | .
Nc1cccc(N2C(=O)c3cccc4c(N)ccc(c34)C2=O)c1 | . | 100µM | ? | . | 89µM | .
Cc1cccc(N2C(=O)c3cccc4cccc(c34)C2=O)c1 | . | . | . | . | . | .
Oc1ccc(/C=N/n2c(-c3ccco3)csc2=Nc2cccnc2)c(O)c1 | . | . | . | . | . | .
SMILES | EPAC1 antagonist | EPAC1 ag | ERG Ets-DNA blk | RGS4 inh | EPAC2 ag | EPAC2 antag
CCOc1ccc(N(C(C)C(=O)NCCSc2ccc(Cl)cc2)S(C)(=O)=O)cc1 (stereo not given) | / | / | . | . | / | /
Cc1cccc(N2C(=O)c3cccc4c(N(C)CCO)ccc(c34)C2=O)c1 | . | 112µM | . | . | 100µM | .
Cc1cc(C=C2C(=O)c3ccccc3C2=O)c(C)n1-c1ccc(Cl)cc1 | . | . | . | . | . | 79µM
O=c1oc2ccc(Cl)cc2nc1/C=C(\O)c1cccs1 | . | . | . | . | 100µM | .
NC(=O)C1=CN(C2OC(COP(=O)(O)OP(=O)(O)OC[C@H]3O[C@@H](n4cnc5c(N)ncnc54)[C@H](OP(=O)(O)O)[C@@H]3O)C(O)C2O)C=CC1 (stereo not given in full) | / | / | / | 13µM | / | /
CC(=O)N=c1nc(-c2ccccc2)n(-c2ccccc2)s1 | / | / | / | . | / | /
CCOc1ccc(Cn2c(CNS(=O)(=O)c3ccc([N+](=O)[O-])cc3)nc3cccnc32)cc1 | / | / | . | . | / | /
Cc1ccc2oc(=O)c(/C=C(\O)c3cccs3)nc2c1 | . | . | . | . | 63µM | .
